# Several values for one entry are separate records, joined by “and”; a condition that tells them apart may be missing. Identical values can stand only once. Counter-ions that a name gives are not always drawn. In all, about 5,800 compounds went through this assay and about 620 (11%) showed activity. The sample holds actives, similar compounds and a random draw of the others, so the mix is not that of the screen. Unmarked numbers belong to inactive results.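 Rule for the calls: active = score above a cut-off or among the top three wells of a plate; in these data no inactive exceeds 0.85.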
# Test system: primary human hepatic stellate cells (donor 1)
# Test: scaled lipid accumulation score (0 = DMSO-like, 1 = nortriptyline-like); higher = stronger HSC inactivation (lipid re-accumulation), active = hit call of the paper
# Details: 48 h
# [1] = library stock concentration: 3.33 mM
# [2] = library stock concentration: 10 mM
# [3] = library stock concentration: 1 mM
compound,measurement,setting,value
COc1ccc(C2CC(=O)c3c(O)cc(OC4OC(COC5OC(C)C(O)C(O)C5O)C(O)C(O)C4O)cc3O2)cc1OC (stereo not drawn) [Methyl-Hesperidin],scaled lipid accumulation score,[1],≤ 0
same,scaled lipid accumulation score,[2],≤ 0
CCCCC/C=C\C/C=C\C/C=C\C/C=C\CCCC(=O)OC(COCCCCCCCCCCCCCCCC)COP(=O)([O-])OCC[N+](C)(C)C (stereo not drawn) [Arachidonoyl PAF C-16],scaled lipid accumulation score,[3],≤ 0
CC1CCN(CCCC(=O)c2ccc(F)cc2)CC1,scaled lipid accumulation score,[2],≤ 0
"Cl.O[Si](CCCN1CCCCC1)(c1ccc(F)cc1)C1CCCCC1 (stereo not drawn) [Hexahydro-sila-difenidol hydrochloride, p-fluoro analog]",scaled lipid accumulation score,[2],0.956 (active)
CC1CCN(CCCC(=O)c2ccc(F)cc2)CC1 [Melperone hydrochloride],scaled lipid accumulation score,[2],0.058
O=C(c1ccc(F)cc1)C1CCN(CCCCc2ccccc2)CC1 [4-(4-Fluorobenzoyl)-1-(4-phenylbutyl)-piperidine oxalate],scaled lipid accumulation score,[2],0.378
CC1CCN(CCCC(=O)c2ccc(F)cc2)CC1 [Metylperon],scaled lipid accumulation score,[2],≤ 0
C[C@H]1[C@H](C)CC[C@]2(C(=O)O)CC[C@]3(C)C(=CC[C@@H]4[C@@]5(C)CC[C@H](O)C(C)(C)[C@@H]5CC[C@]43C)[C@H]12 [Ursolic Acid],scaled lipid accumulation score,[1],0.013
same,scaled lipid accumulation score,[2],≤ 0
C[C@H]1[C@H](C)CC[C@]2(C(=O)O)CC[C@]3(C)C(=CC[C@@H]4[C@@]5(C)CC[C@H](O)C(C)(C)[C@@H]5CC[C@]43C)[C@H]12 [Ursolic acid],scaled lipid accumulation score,,0.053
O=C1CC2(CCCC2)CC(=O)N1CCNCC1COc2ccccc2O1 (stereo not drawn),scaled lipid accumulation score,[2],≤ 0 and 0.017
CCCCC1C(=O)CCC2C(CC=CCCCC(=O)O)C(=O)CC12 (stereo not drawn) [Bicyclo Prostaglandin E2],scaled lipid accumulation score,[3],≤ 0
C=C(NC(=O)C(=C)NC(=O)c1csc(C2=N[C@@H]3c4csc(n4)[C@H]4NC(=O)c5csc(n5)[C@H]([C@](C)(O)[C@@H](C)O)NC(=O)[C@H]5CSC(=N5)/C(=C/C)NC(=O)[C@H]([C@@H](C)O)NC(=O)c5csc(n5)[C@]3(CC2)NC(=O)[C@H](C)NC(=O)C(=C)NC(=O)[C@H](C)NC(=O)[C@H]([C@@H](C)CC)N[C@@H]2C=Cc3c([C@H](C)O)cc(nc3[C@H]2O)C(=O)O[C@@H]4C)n1)C(N)=O [Thiostrepton],scaled lipid accumulation score,,1.19 (active)
COP(=O)(OC)OC(c1ccc(Cl)cc1)P(=O)(OC)OC (stereo not drawn),scaled lipid accumulation score,[2],≤ -0.001
COc1cc(C[C@H]2COC(=O)[C@@H]2Cc2ccc(O)c(OC)c2)ccc1O [Matairesinol],scaled lipid accumulation score,[3],≤ 0
CC1(C)CC(=O)c2c(ccc(C(=O)CC(N)CO)c2N)O1 (stereo not drawn),scaled lipid accumulation score,[2],1.03 (active)
CO/N=C(\C(=O)N[C@@H]1C(=O)N2C(C(=O)O)=C(CSc3nc(=O)c(O)nn3C)CS[C@H]12)c1csc(N)n1 [Ceftriaxone sodium trihydrate],scaled lipid accumulation score,library stock concentration: 3.1 mM,≤ 0
same,scaled lipid accumulation score,[2],≤ -0.027 and 0.254
CO/N=C(\C(=O)N[C@@H]1C(=O)N2C(C(=O)O)=C(CSc3nc(=O)c(O)nn3C)CS[C@H]12)c1csc(N)n1 [Ceftriaxone sodium],scaled lipid accumulation score,[2],≤ 0
N#Cc1c(-c2ccccc2)no[n+]1[O-] [Furoxan],scaled lipid accumulation score,library stock concentration: 26.7 mM,1 (active)
CCCCCC[C@@H]([C@@H](C)O)n1cnc2c(N)ncnc21 (racemic),scaled lipid accumulation score,library stock concentration: 18 mM,0.052
CC1(C)CCC(CN2CCN(c3ccc(C(=O)NS(=O)(=O)c4ccc(NCC5CCOCC5)c([N+](=O)[O-])c4)c(Oc4cnc5[nH]ccc5c4)c3)CC2)=C(c2ccc(Cl)cc2)C1,scaled lipid accumulation score,[1],≤ -0.009
same,scaled lipid accumulation score,[2],≤ 0
O=C1c2ccccc2-c2nc3nnnn3nc21 [PDK1/Akt/Flt Dual Pathway Inhibitor],scaled lipid accumulation score,[1],0.462
O=S(c1ccccc1)c1ccc2nnnn2n1 (stereo not drawn),scaled lipid accumulation score,[2],1.3 (active)
COC(=O)C1=CO[C@@H](O)[C@@H]2C(CO)=CC[C@H]12 [Genipin],scaled lipid accumulation score,[1],≤ 0
same,scaled lipid accumulation score,[2],0.019 and ≤ -0.028
CC(C)(C)C(=O)Oc1ccc(S(=O)(=O)Nc2ccccc2C(=O)NCC(=O)O)cc1 [Sivelestat sodium salt hydrate],scaled lipid accumulation score,[2],≤ -0.055
O=C(NOCC1CC1)c1cc(Br)c(F)c(F)c1Nc1ccc(I)cc1Cl,scaled lipid accumulation score,[2],≤ 0
Br.NC(=O)C(c1ccccc1)(c1ccccc1)[C@@H]1CCN(CCc2ccc3c(c2)CCO3)C1,scaled lipid accumulation score,[2],0.88 (active)
c1ccc(C(O[C@@H]2CCCN(CCc3ccc4c(c3)OCO4)C2)c2ccccc2)cc1 [Zamifenacin fumarate],scaled lipid accumulation score,[2],0.194
OC(CCN1CCCC1)(c1ccccc1)C1CCCCC1 (stereo not drawn) [Procyclidine hydrochloride],scaled lipid accumulation score,,0.092
same,scaled lipid accumulation score,library stock concentration: 6.2 mM,0.569
same,scaled lipid accumulation score,[2],0.484
NC(=O)C(c1ccccc1)(c1ccccc1)[C@@H]1CCN(CCc2ccc3c(c2)CCO3)C1 [Darifenacin HBr],scaled lipid accumulation score,[1],≤ 0
CC(C)(C(=O)O)c1ccc(C(O)CCCN2CCC(C(O)(c3ccccc3)c3ccccc3)CC2)cc1 (stereo not drawn) [Fexofenadine hydrochloride],scaled lipid accumulation score,[2],≤ -0.07 and 0.008
CC(C)(C(=O)O)c1ccc(C(O)CCCN2CCC(C(O)(c3ccccc3)c3ccccc3)CC2)cc1 (stereo not drawn),scaled lipid accumulation score,[2],≤ 0
NC(=O)C(c1ccccc1)(c1ccccc1)[C@@H]1CCN(CCc2ccc3c(c2)CCO3)C1,scaled lipid accumulation score,[2],0.413
Br.NC(=O)C(c1ccccc1)(c1ccccc1)[C@@H]1CCN(CCc2ccc3c(c2)CCO3)C1 [Darifenacin HBr],scaled lipid accumulation score,[2],1.03 (active)
CC(C)(C(=O)O)c1ccc(C(O)CCCN2CCC(C(O)(c3ccccc3)c3ccccc3)CC2)cc1 (stereo not drawn) [Fexofenadine HCl],scaled lipid accumulation score,,≤ 0
same,scaled lipid accumulation score,[1],≤ 0
same,scaled lipid accumulation score,[2],0.057

# — the supplement of paper PMC9135407
